Nine compounds from PubChem BioAssay (Tox21) can be followed below.

The nature of assay [1]: qHTS assay to test for compound auto fluorescence at 535 nm (green) in HEK293 cells (AID 720680). Note: potency is the fitted concentration of half-maximal effect.
Assay [2] can be described thus: qHTS assay to test for compound auto fluorescence at 460 nm (blue) in HEK293 cell free culture (AID 720681). The essentials: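 Test compounds were pinned into cell-free culture medium (DMEM with 10% FBS) and fluorescence was read directly at Ex/Em 405/460 nm. Signals were expressed as fluorescence equivalents of triamterene, with DMSO vehicle as control.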
Assay [3] is described as follows: qHTS assay to test for compound auto fluorescence at 535 nm (green) in HEK293 cell free culture (AID 720682). Note: potency is the fitted concentration of half-maximal effect. Summed up:
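No cells present: wells hold DMEM supplemented with 10% FBS, into which compound or vehicle is pinned. Green emission is then recorded (485 nm excitation, 535 nm emission) and scaled to fluorescein.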
For orientation: qHTS replaces the single test concentration by a dilution series.

The nature of assay [4]: qHTS assay to test for compound auto fluorescence at 590 nm (red) in HepG2 cell free culture (AID 720684). Note: potency is the fitted concentration of half-maximal effect. The essentials: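 Red fluorescence (540 nm excitation, 590 nm emission) was measured after compound transfer into cell-free MEM supplemented with 10% FBS. Values are equivalencies against Rose Bengal sodium.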
A short description of assay [5]: qHTS assay to test for compound auto fluorescence at 460 nm (blue) in HepG2 cell free culture (AID 720685). Summed up: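 Compound (23 nL) or DMSO pinned into cell-free MEM with 10% FBS; blue fluorescence read at 405/460 nm excitation/emission, expressed as auto-fluorescence equivalency to triamterene.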
Assay [6] in a line: qHTS assay to test for compound auto fluorescence at 535 nm (green) in HepG2 cell free culture (AID 720686). Note: potency is the fitted concentration of half-maximal effect.
The nature of assay [7]: qHTS assay to test for compound auto fluorescence at 460 nm (blue) in HepG2 cells (AID 720687). The essentials: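 Cells (2,000/well in MEM with 10% FBS) attached overnight at 37 C, then were exposed to compound or DMSO for 1 hr at 37 C, 5% CO2. Fluorescence read at Ex/Em 405/460 nm, expressed as triamterene-equivalent signal.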
Assay [8] is described as follows: qHTS assay to identify small molecule antagonists of the glucocorticoid receptor (GR) signaling pathway - cell viability counter screen (AID 720693). Note: nearly all actives have a fitted effect of over 55% in size.
Assay [9] is described as follows: qHTS assay for identifying genotoxic compounds that show differential cytotoxicity against isogenic chicken DT40 cell lines with known DNA damage response pathways - wild type cell line (AID 743012). Note: nearly all actives have a fitted effect of over 60% in size. Note: potency is the fitted concentration of half-maximal effect. Summed up:
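Using parental DT40 (300 cells/well), compounds delivered in DMSO incubate 40 h at 37 C/5% CO2. CellTiter-Glo reagent then stands 30 min at room temperature, and luminescence gives cell viability.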

The nature of assay [10]: qHTS assay for identifying genotoxic compounds that show differential cytotoxicity against isogenic chicken DT40 cell lines with known DNA damage response pathways - Rev3 mutant cell line (AID 743014). Note: nearly all actives have a fitted effect of over 55% in size. Note: potency is the fitted concentration of half-maximal effect.
Assay [11] is described as follows: qHTS assay to identify small molecule antagonists of the thyroid receptor (TR) signaling pathway - cell viability counter screen (AID 743064). Note: nearly all actives have a fitted effect of over 50% in size. Summed up:
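Rat GH3 pituitary tumor cells stably expressing two TR response elements driving luciferase were plated, rested 4 h, then dosed with library compounds and T3 (1 nM final). After 23.5 h at 37 °C, CellTiter-Fluor was added for 30 min and fluorescence recorded.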

A short description of assay [12]: qHTS assay for identifying genotoxic compounds that show differential cytotoxicity against isogenic chicken DT40 cell lines with known DNA damage response pathways - Rad54/Ku70 mutant cell line (AID 743015). Note: nearly all actives have a fitted effect of over 60% in size. Note: potency is the fitted concentration of half-maximal effect.
In assay [13] the target is Glucocorticoid receptor (Homo sapiens) (UniProt P04150). As to the kind of experiment: qHTS assay to identify small molecule agonists of the glucocorticoid receptor (GR) signaling pathway (AID 720691; active = well fitted activation curve with a large enough effect in the signal ratio in the repeat runs, not every such curve was filed as active; the % refers to the signal ratio). Summed up: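 Reporter read-out: fluorescence intensity following 2 h room-temperature LiveBLAzer B/G FRET substrate loading. Prior step: GR-bla HeLa cells held 4 h, then treated 18 h at 37 C.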
Glucocorticoid receptor (Homo sapiens), sequence (P04150 whole entry, looked up): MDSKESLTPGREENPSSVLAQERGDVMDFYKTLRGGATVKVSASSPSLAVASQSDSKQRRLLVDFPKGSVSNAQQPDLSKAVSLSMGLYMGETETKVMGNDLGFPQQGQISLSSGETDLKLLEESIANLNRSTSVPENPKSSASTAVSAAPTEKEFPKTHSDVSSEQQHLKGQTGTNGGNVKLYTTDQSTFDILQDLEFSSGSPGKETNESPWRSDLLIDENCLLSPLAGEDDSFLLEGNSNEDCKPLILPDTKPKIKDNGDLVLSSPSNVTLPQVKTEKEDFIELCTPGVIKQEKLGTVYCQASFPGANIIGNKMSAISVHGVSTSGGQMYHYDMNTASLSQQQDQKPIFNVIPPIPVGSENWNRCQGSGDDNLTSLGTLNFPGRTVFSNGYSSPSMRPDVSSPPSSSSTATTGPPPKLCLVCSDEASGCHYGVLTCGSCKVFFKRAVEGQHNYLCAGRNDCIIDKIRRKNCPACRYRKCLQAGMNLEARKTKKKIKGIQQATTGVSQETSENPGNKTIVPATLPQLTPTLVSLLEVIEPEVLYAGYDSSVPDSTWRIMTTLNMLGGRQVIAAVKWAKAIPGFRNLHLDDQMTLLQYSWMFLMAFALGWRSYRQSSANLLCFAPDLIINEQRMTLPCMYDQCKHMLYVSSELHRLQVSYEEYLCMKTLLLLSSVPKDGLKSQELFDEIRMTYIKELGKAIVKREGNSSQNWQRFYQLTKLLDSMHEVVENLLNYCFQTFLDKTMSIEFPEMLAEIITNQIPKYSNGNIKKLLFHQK

Assay [14] has the same target. As to the kind of experiment: qHTS assay to identify small molecule antagonists of the glucocorticoid receptor (GR) signaling pathway (AID 720692; active = well fitted inhibition curve with a large enough effect in the signal ratio in the repeat runs, not every such curve was filed as active; the % refers to the signal ratio). Summed up: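 Dexamethasone (5 nM final) stimulated a stably integrated GRE-beta-lactamase reporter in HeLa cells during 18 h co-incubation with compounds; signal was quantified as fluorescence intensity of B/G FRET substrate after 2 h.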

Assay [15] can be described thus: qHTS assay to identify small molecule antagonists of the androgen receptor (AR) signaling pathway - cell viability counter screen (AID 743033; note: nearly all actives have a fitted effect of over 45% in size).
Assay [16] is described as follows: qHTS assay to identify small molecule antagonists of the androgen receptor (AR) signaling pathway using the MDA cell line - cell viability counter screen (AID 743041; note: nearly all actives have a fitted effect of over 45% in size). Summed up:
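MDA-kb2 AR-luc human breast carcinoma cells (MMTV-luciferase, AR/GR responsive) were treated with compounds plus R1881 agonist for 16 h at 37 °C. Viability was read as CellTiter-Fluor fluorescence in the same wells as the reporter assay.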

Assay [17] is described as follows: qHTS assay to test for compound auto fluorescence at 590 nm (red) in HEK293 cell free culture (AID 720683). Note: potency is the fitted concentration of half-maximal effect. Summed up: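 Tox21 10K library compounds were pinned into cell-free DMEM with 10% FBS and fluorescence was read at excitation 540 nm. Activity is expressed as Rose Bengal sodium equivalency.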
The target in assay [18] is Androgen receptor (Homo sapiens) (UniProt P10275). The assay can be described thus: qHTS assay to identify small molecule antagonists of the androgen receptor (AR) signaling pathway (AID 743035; active = well fitted inhibition curve with a large enough effect in the signal ratio in the repeat runs, not every such curve was filed as active; the % refers to the signal ratio). Summed up:
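Using qHTS, AR-UAS-bla GripTite HEK293 cells received compound, then R1881, and were cultured 16 h at 37C/5% CO2 before a 2 h room-temperature LiveBLAzer B/G FRET substrate step and fluorescence measurement.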

Assay [19] shares this target. The assay can be described thus: qHTS assay to identify small molecule antagonists of the androgen receptor (AR) signaling pathway using the MDA cell line (AID 743042; note: nearly all actives have a fitted effect of over 55% in size). The essentials:
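MDA-kb2 cells (human breast carcinoma, stably carrying an MMTV-luciferase reporter responsive to AR and GR) were plated at 3,000 cells/well and preincubated 5 hr at 37C, then given compound plus R1881 agonist for 16 h. ONE-Glo luminescence was read.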

“And” between values parts separate entries of the source, which are not always exact repeats. Equal entries are not always repeated. Records with an inconclusive call do not appear. Some structures have more than one record in an assay (separate samples or runs), and their calls can disagree. The source made the active and inactive calls. Unless noted, calls come from the whole dose curve; as a rule, active = well fitted curve in the direction sought with a large enough effect in the repeat runs; inconclusive = weak or mixed curves; inactive = no such curve, though single readings can be large; an effect the other way counts as inactive or inconclusive.
% is set by controls: 0 for no effect and ±100 for the full control effect; tags give direction and shape of the fitted curve or compound fluorescence and quenching.

Androgen receptor (Homo sapiens), sequence (P10275 whole entry, looked up): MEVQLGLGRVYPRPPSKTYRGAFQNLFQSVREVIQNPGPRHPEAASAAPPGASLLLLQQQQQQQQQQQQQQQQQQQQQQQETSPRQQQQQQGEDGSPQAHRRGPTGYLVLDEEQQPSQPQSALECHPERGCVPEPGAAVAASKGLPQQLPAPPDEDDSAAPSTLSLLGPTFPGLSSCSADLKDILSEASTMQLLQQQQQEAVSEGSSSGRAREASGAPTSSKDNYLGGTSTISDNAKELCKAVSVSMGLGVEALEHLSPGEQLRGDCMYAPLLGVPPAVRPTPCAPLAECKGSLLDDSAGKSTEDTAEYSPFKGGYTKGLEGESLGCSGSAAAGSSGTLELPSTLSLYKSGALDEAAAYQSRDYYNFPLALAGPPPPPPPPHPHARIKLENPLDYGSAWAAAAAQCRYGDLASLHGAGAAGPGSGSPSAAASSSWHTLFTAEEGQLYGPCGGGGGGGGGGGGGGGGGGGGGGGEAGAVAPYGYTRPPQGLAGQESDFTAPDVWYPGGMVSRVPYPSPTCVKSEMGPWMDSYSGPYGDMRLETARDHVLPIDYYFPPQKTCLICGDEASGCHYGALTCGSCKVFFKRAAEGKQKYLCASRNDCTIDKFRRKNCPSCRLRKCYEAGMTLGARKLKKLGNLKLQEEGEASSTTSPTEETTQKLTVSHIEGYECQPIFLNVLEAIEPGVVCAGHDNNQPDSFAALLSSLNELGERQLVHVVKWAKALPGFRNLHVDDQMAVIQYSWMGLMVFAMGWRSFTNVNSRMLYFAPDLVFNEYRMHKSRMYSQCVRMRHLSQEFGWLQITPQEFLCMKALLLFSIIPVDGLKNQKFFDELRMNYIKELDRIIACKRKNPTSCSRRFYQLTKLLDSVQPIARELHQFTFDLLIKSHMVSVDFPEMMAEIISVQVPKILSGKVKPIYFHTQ

With `CCCCCCCCCCCCO`, the Potency entry in [1], in assay [2], in [3], in [4], in assay [5] and in assay [6] was “inactive” in each case. The Potency entry in assay [7], in assay [8], in assay [9], in [10] and in assay [11] was “inactive” in each case.

Regarding `CC1(C)NC(=O)N(c2ccc([N+](=O)[O-])c(C(F)(F)F)c2)C1=O`, the Potency entry in [1], in assay [2], in assay [3], in assay [4], in assay [5] and in assay [6] was “inactive” throughout. Moreover, the Potency result in [7] and in [11] was “inactive” throughout. Further, the Potency in [9] is 5.96 µM (active) and 4.86 µM (active); in [10], 10.6 µM (active) and 3.86 µM (active); in [12], 9.44 µM (active) and 3.44 µM (active).

For `Cc1ccc(S(=O)(=O)O)cc1C`, the Potency result in assay [1], in assay [2], in assay [3], in assay [4], in assay [5] and in assay [6] was “inactive” throughout. Further, the Potency entry in [7], in assay [13], in [14], in assay [8], in assay [9] and in assay [10] was “inactive” each time. For the same compound, the Potency entry in [15], in [16] and in assay [11] was “inactive” each time.

`C=CCCCCCCCCCC`: the Potency entry in assay [1], in assay [2], in assay [3], in assay [4], in assay [5] and in assay [6] was “inactive” each time. Further, the Potency entry in assay [7], in [13], in [14], in assay [9], in assay [10] and in [12] was “inactive” in each case.

Take `Cc1ccc(S(=O)(=O)NCl)cc1`: the Potency result in assay [1], in assay [2], in assay [3], in [4], in [5] and in assay [6] was “inactive” in each case. For the same compound, the Potency entry in assay [7], in assay [13], in [14], in assay [9], in [10] and in assay [15] was “inactive” in each case. Besides, the Potency entry in assay [16] and in assay [11] was “inactive” throughout.

`CC(C)=CCO`: the Potency entry in [1], in [2], in assay [3], in [17], in assay [4] and in assay [5] was “inactive” in each case. The Potency result in [6], in [7], in assay [9] and in assay [10] was “inactive” throughout.

For the compound `O=C1OC2(c3ccccc31)c1cc(I)c(O)c(I)c1Oc1c2cc(I)c(O)c1I`, the Potency in [1] is 10 µM [fluorescent] (active) and 14.1 µM [fluorescent] (active) and 17.8 µM [fluorescent] (active); in assay [3], 12.6 µM [fluorescent] (active) and 8.91 µM [fluorescent] (active) and 15.8 µM [fluorescent] (active); in [17], 11.2 µM [fluorescent] (active) and 17.8 µM [fluorescent] (active); in assay [4] it was 11.2 µM [fluorescent] (active) and 17.8 µM [fluorescent] (active) and 15.8 µM [fluorescent] (active); in assay [6] it was 11.2 µM [fluorescent] (active) [middle of 4 runs]; in assay [9] it was “inactive and 9.33 µM (active)”. Moreover, the Potency in assay [10] was 27.6 µM (active) and 11.7 µM (active). Besides, the Potency result in assay [2], in assay [5], in [7] and in assay [15] was “inactive” each time.

Regarding `CCC/C=C/C=O`, the Potency result in assay [1], in assay [2], in [3], in [4], in [5] and in assay [6] was “inactive” throughout. For the same compound, the Potency result in assay [7], in assay [13], in assay [14], in assay [8], in assay [9] and in assay [10] was “inactive” in each case. The Potency result in assay [15], in assay [18] and in [19] was “inactive” throughout.

`O=C(O)CCCC(=O)O`: the Potency entry in assay [1], in assay [2], in assay [3], in assay [4], in assay [5] and in [6] was “inactive” in each case. For the same compound, the Potency entry in [7], in assay [13], in assay [14], in assay [8], in assay [9] and in [10] was “inactive” each time. Moreover, the Potency result in assay [12], in assay [15], in assay [16] and in assay [11] was “inactive” each time.
